Source: PubChem BioAssay (National Center for Advancing Translational Sciences (NCATS))
G9a inh = inhibitors of human histone lysine methyltransferase G9a; Q96KQ7; G9a H3K9 monomethylation, AlphaScreen, 2 h; Potency, µM (series often up to 102 µM), inactives show at the highest dose activity, negative = inhibition, actives largely listed as inhibitors; 8.8% of 350,000 active; AID 504332; also: % is scaled to controls: 0 for no effect and ±100 for the full control effect; nearly all actives have a fitted effect of over 75% in size
Target sequence (Q96KQ7 913-1193 limits assumed): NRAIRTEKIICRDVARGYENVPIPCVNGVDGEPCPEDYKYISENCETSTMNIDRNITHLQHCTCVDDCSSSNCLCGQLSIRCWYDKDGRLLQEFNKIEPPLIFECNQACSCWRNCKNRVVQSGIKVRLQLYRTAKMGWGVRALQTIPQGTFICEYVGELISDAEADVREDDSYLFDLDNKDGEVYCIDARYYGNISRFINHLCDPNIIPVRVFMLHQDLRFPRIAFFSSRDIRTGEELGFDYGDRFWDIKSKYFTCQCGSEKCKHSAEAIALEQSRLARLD
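Readings reflect AlphaScreen signal from monomethyl-H3K9 antibody detection. HMT at 20 nM; substrate b-H3K9 500 nM; cofactor SAM 20 uM; 2 h RT reaction; compounds tested as titrations in qHTS with 15 min preincubation.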
HP1b chromo inh = inhibitors of HP1-beta chromodomain binding to methylated histone tails; AlphaScreen HP1-beta / biotin-H3K9me3 peptide binding; Potency, µM (doses to about 114 µM), for inactives: at the highest dose activity change, negative = inhibition, actives largely listed as inhibitors; P83916; 0.56% of 390,000 active; also: nearly all actives have a fitted effect of over 70% in size
Target sequence (P83916 whole entry, looked up): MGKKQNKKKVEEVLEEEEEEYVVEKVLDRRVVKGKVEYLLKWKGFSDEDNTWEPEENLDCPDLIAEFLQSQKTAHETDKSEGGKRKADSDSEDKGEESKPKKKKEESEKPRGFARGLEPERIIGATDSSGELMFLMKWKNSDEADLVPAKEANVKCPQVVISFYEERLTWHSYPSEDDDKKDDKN
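HP1-beta protein (50 nM final) preincubated 30 min at room temperature with biotinylated H3(1-18)K9me3 peptide (50 nM) in PBS pH 7.4, 0.01% Tween-20, then compound added for 30 min. AlphaScreen streptavidin donor/nickel chelate acceptor beads (10 ug/mL final), 30 min dark, luminescence read.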
JMJD2A Tudor = blocks the human JMJD2A Tudor domain; AlphaScreen JMJD2A-Tudor / H3K4me3 peptide binding; O75164; 4.4% of 390,000 active; Potency, µM (titrated, usually from 114 µM), for the others: at the highest dose activity change, negative = inhibition, hits mostly inhibitors; also: % is scaled to controls: 0 for no effect and ±100 for the full control effect; nearly all actives have a fitted effect of over 50% in size
BAZ2B inh = BAZ2B (human) inhibition. Q9UIF8. AlphaScreen BAZ2B-H3K14Ac peptide displacement. Potency, µM (doses to about 114 µM), for the others: top-dose activity change, negative = inhibition, actives largely listed as inhibitors. 4.4% of 360,000 active. AID 504333; also: % is scaled to controls: 0 for no effect and ±100 for the full control effect; nearly all actives have a fitted effect of over 60% in size
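Protein-peptide AlphaScreen: BAZ2B 50 nM, b-H3K14Ac 50 nM, 1x PBS pH 7.4 + 0.01% Tween-20. Preincubation 30 min RT; cpd 30 min RT (top 110 uM); beads 20 min RT, light-protected.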
L3MBTL1 inh = L3MBTL1 (human) inhibition; Q9Y468; AlphaScreen L3MBTL1–H3K9me1 peptide binding; Potency, µM (series often up to 57.1 µM), without a hit: at the highest dose activity, negative = inhibition, most hits filed as inhibitors; 0.66% of 230,000 active; AID 485360; also: % is scaled to controls: 0 for no effect and ±100 for the full control effect; nearly all actives have a fitted effect of over 60% in size
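L3MBTL1 (50 nM) pre-complexed 30 min with biotinylated H3(1-15)K9me1 peptide (75 nM), then compounds added for 30 min at room temperature; AlphaScreen streptavidin donor/nickel chelate acceptor beads (10 ug/mL final) read after 30 min dark incubation.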
Starred values were filed as active, the others as inactive; ? = inconclusive; / = no result shown; [ ] = remark or other dose. In the library only some 11% were active in any assay of this set; here they are far more common. Calls follow the shape of the dose curve; as a rule, active = well fitted inhibition curve with a large enough effect; inconclusive = small, poorly fitted or top-dose-only effect; inactive = no such curve, though single readings can be large or run the other way. Potency is read from the fitted curve at half-maximal effect.

SMILES | G9a inh | HP1b chromo inh | JMJD2A Tudor | BAZ2B inh | L3MBTL1 inh
COc1ccc(CNC(=O)c2ccc(CS(=O)(=O)c3ccccc3OC)o2)cc1 | 6%[59 µM] | 30% | -4% | 2% | /
N#Cc1c(N)n(Cc2ccccc2)c(=O)c2cc([N+](=O)[O-])ccc12 | 24% | 3% | -14% | -1% | /
CC(=O)Nc1ccc(C(=O)NC2CCSc3ccccc32)cc1 (stereo unspecified) | 14µM* | 26% | -22% | -10% | /
COc1cc(/C=C/C(=O)OCC(=O)NCc2ccco2)ccc1O | 40µM* | 8% | -11% | -17% | -7%
CCCn1c(SCC(=O)N2CCCC2)nc2c1c(=O)n(C)c(=O)n2C | 25% | 30% | -2% | -6% | -1%
CCOC(=O)CC(=O)CSc1ccc2nnc(-c3cccc(F)c3)n2n1 | -30% | 12% | -1% | -3% | -1%
CCn1cnc2cc(NCc3ccncc3)ccc21 | ? | 28% | -13% | -6% | /
O=C(O)C(=O)Nc1nc(-c2ccc3c(c2)OCCO3)cs1 | 32µM* | 13%[57 µM] | -22% | ? | /
Cc1cccc(-n2c(=O)c3ccccc3n3c(=S)[nH]nc23)c1C | 1.1µM* | -16% | 25µM* | -15% | /
O=C(NCc1ccccc1)c1ccc2c(c1)sc1nc(-c3ccc(F)cc3)cn12 | 6%[59 µM] | 67% | -14% | -14% | /
Oc1ccc(Cc2ccccc2)c2cccnc12 | / | 34% | 79µM* | / | /
CCOc1cc(N2CCOCC2)c(OCC)cc1NC(=O)COC(=O)c1ccc([N+](=O)[O-])o1 | / | -8% | -34% | / | ?
Cc1ccc(NS(=O)(=O)c2ccc3[nH]c4c(c3c2)CCCC4)cc1N(C)C | ? | ? | 35µM* | 32µM* | /
N=C1/C(=C\c2ccc(SCc3ccccc3)o2)C(=O)N=C2SC(CC(=O)N3CCOCC3)=NN12 | ? | 6% | ? | 45µM* | /
O=C(OCC(=O)N1CCc2ccccc2C1)c1ccc(N2CCOCC2)c([N+](=O)[O-])c1 | 40µM* | -1% | -28% | -35% | -5%
Cc1cccc(N2CCN(Cc3nc(-c4cccc(Oc5ccccc5)c4)oc3C)CC2)n1 | 40µM* | ? | 45µM* | ? | ?
CC(=O)c1cc(-c2ccccc2)n(CC(=O)N2CCN(C3CCCC3)CC2)c1C | 7%[12.7 µM] | -14% | 12%[11.4 µM] | 50µM* | -6%
O=C(O)C1Cc2ccccc2CN1C(=O)COc1ccc(Br)cc1 (stereo unspecified) | 50µM* | 6% | ? | / | /
CC(CCc1ccco1)NC(=O)c1cccc2c1C(=O)N(C1CCCCC1)C2 (stereo unspecified) | -13% | 21% | -28% | 5% | /
COc1cccc(Cn2c(C)c(CNC3CCCCC3)c(C(=O)O)c2C)c1 | 8%[59 µM] | 24% | -8% | -27% | /
Cc1ccc(-n2c(O)c(C=NCc3ccccn3)c3ccccc3c2=O)cc1 | 4%[59 µM] | 28% | -18% | 56µM* | -9%
CN1CC=C2C(C#N)=C(N)C(C#N)(C#N)C(c3ccsc3)C2C1 (stereo unspecified) | / | 43% | -25%[11.4 µM] | -27% | 0%
COC1(C)CC2C(CC1OC(=O)c1cc([N+](=O)[O-])cc([N+](=O)[O-])c1)C2(C)C (stereo unspecified) | 13µM* | ? | 25µM* | 7.1µM* | -21%
CC/C(C)=N/Nc1nc2c(c(=O)[nH]c(=O)n2C)n1CCc1ccccc1 | 56µM* | -4% | -24% | -19% | -4%
Cc1cc(S(=O)(=O)Nc2cc3c(cc2N2CCOCC2)n(C)c(=O)c(=O)n3C)ccc1F | -42%[59 µM] | -17% | -13% | -18% | /
COc1ccc(/C=C/C(=O)NC(=S)NNC(=O)c2ccco2)cc1 | 13µM* | 23% | -11% | 9% | 132%
COc1ccc(CNC(=O)CCc2c(C)c3cc4c(C)c(C)oc4cc3oc2=O)cc1OC | 4%[59 µM] | -9% | -21% | -3% | /
CCOC(=O)c1c(NC(=O)Nc2ccc(C)cc2)sc2c1CCN(C)C2 | 13% | 3% | -2% | -3% | -11%
Cc1c(Cl)cccc1NC(=O)C(C)n1nc(C)c2c(C)n(-c3ccccc3)nc2c1=O (stereo unspecified) | -7%[59 µM] | 8% | -12% | -16% | /
COc1ccc(-n2cc(C(=O)NCc3ccccc3)c3ccccc3c2=O)cc1 | ? | 18% | ? | -31% | /
